# Experimental data reported in the supplement of paper PMC4466140.
# Legend:
# Assay in all cases: SPOT peptide array binding signal intensity (averaged, normalized) (arbitrary units (background-subtracted, floor 0; scale differs between SH3 domains)); higher = stronger binding of the SH3 domain to the peptide
# [1] = biological target: AgAbp1
# Summary of the method: (§1)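 To measure binding, SH3 domains from four yeast species were fused to GST, expressed in E. coli BL21(DE3) and purified on glutathione Sepharose. Each domain was incubated at 10 μg/ml overnight at 4°C on cellulose membranes with synthetic 15-mer peptides whose cysteines were replaced by serines. Anti-GST antibody, an HRP anti-mouse secondary and luminol were used for detection, and images were quantified with Genespotter. Reported binding signal is normalized, background-subtracted spot intensity averaged over replicates, in arbitrary units that differ between domains.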
# [2] = biological target: AgBbc1
# Summary of the method: as §1
# [3] = biological target: AgBem1-D1
# Summary of the method: as §1
# [4] = biological target: AgBzz1-D1
# Summary of the method: as §1
# [5] = biological target: AgBzz1-D2
# Summary of the method: as §1
# [6] = biological target: AgCyk3
# Summary of the method: as §1
# [7] = biological target: AgFus1
# Summary of the method: as §1
# [8] = biological target: AgHof1
# Summary of the method: as §1
# [9] = biological target: AgHse1
# Summary of the method: as §1
# [10] = biological target: AgLsb1
# Summary of the method: as §1
# [11] = biological target: AgLsb4
# Summary of the method: as §1
# [12] = biological target: AgMyo5
# Summary of the method: as §1
# [13] = biological target: AgNbp2
# Summary of the method: as §1
# [14] = biological target: AgRvs167
# Summary of the method: as §1
# [15] = biological target: AgSho1
# Summary of the method: as §1
# [16] = biological target: AgSla1-D1-D2
# Summary of the method: as §1
# [17] = biological target: AgSla1-D3
# Summary of the method: as §1
# [18] = biological target: CaAbp1-D1
# Summary of the method: as §1
# [19] = biological target: CaAbp1-D2
# Summary of the method: as §1
# [20] = biological target: CaBbc1
# Summary of the method: as §1
# [21] = biological target: CaBem1-D1
# Summary of the method: as §1
# [22] = biological target: CaBzz1-D1
# Summary of the method: as §1
# [23] = biological target: CaBzz1-D2
# Summary of the method: as §1
# [24] = biological target: CaCyk3
# Summary of the method: as §1
# [25] = biological target: CaFus1
# Summary of the method: as §1
# [26] = biological target: CaHof1
# Summary of the method: as §1
# [27] = biological target: CaHse1
# Summary of the method: as §1
# [28] = biological target: CaLsb1
# Summary of the method: as §1
# [29] = biological target: CaLsb4
# Summary of the method: as §1
# [30] = biological target: CaMyo5
# Summary of the method: as §1
# [31] = biological target: CaNbp2
# Summary of the method: as §1
# [32] = biological target: CaRvs167
# Summary of the method: as §1
# [33] = biological target: CaRvs167-3
# Summary of the method: as §1
# [34] = biological target: CaSho1
# Summary of the method: as §1
# [35] = biological target: CaSla1-D1-D2
# Summary of the method: as §1
# [36] = biological target: CaSla1-D3
# Summary of the method: as §1
# [37] = biological target: ScAbp1
# Summary of the method: as §1
# [38] = biological target: ScBbc1
# Summary of the method: as §1
# [39] = biological target: ScBem1-D1
# Summary of the method: as §1
# [40] = biological target: ScBzz1-D1
# Summary of the method: as §1
# [41] = biological target: ScBzz1-D2
# Summary of the method: as §1
# [42] = biological target: ScCyk3
# Summary of the method: as §1
# [43] = biological target: ScFus1
# Summary of the method: as §1
# [44] = biological target: ScHof1
# Summary of the method: as §1
# [45] = biological target: ScHse1
# Summary of the method: as §1
# [46] = biological target: ScLsb1
# Summary of the method: as §1
# [47] = biological target: ScLsb2
# Summary of the method: as §1
# [48] = biological target: ScLsb3
# Summary of the method: as §1
# [49] = biological target: ScLsb4
# Summary of the method: as §1
# [50] = biological target: ScMyo3
# Summary of the method: as §1
# [51] = biological target: ScMyo5
# Summary of the method: as §1
# [52] = biological target: ScNbp2
# Summary of the method: as §1
# [53] = biological target: ScPex13
# Summary of the method: as §1
# [54] = biological target: ScRvs167
# Summary of the method: as §1
# [55] = biological target: ScSho1
# Summary of the method: as §1
# [56] = biological target: ScSla1-D1-D2
# Summary of the method: as §1
# [57] = biological target: ScSla1-D3
# Summary of the method: as §1
# [58] = biological target: SpAbp1-D1
# Summary of the method: as §1
# [59] = biological target: SpBbc1
# Summary of the method: as §1
# [60] = biological target: SpBzz1-D1
# Summary of the method: as §1
# [61] = biological target: SpBzz1-D2
# Summary of the method: as §1
# [62] = biological target: SpCyk3
# Summary of the method: as §1
# [63] = biological target: SpHof1
# Summary of the method: as §1
# [64] = biological target: SpHof1-2
# Summary of the method: as §1
# [65] = biological target: SpHof1-3
# Summary of the method: as §1
# [66] = biological target: SpHse1
# Summary of the method: as §1
# [67] = biological target: SpLsb1
# Summary of the method: as §1
# [68] = biological target: SpLsb4
# Summary of the method: as §1
# [69] = biological target: SpMyo1
# Summary of the method: as §1
# [70] = biological target: SpNbp2
# Summary of the method: as §1
# [71] = biological target: SpPex13
# Summary of the method: as §1
# [72] = biological target: SpRvs167
# Summary of the method: as §1
# [73] = biological target: SpSla1-D1-D2
# Summary of the method: as §1
# [74] = biological target: SpSla1-D3
# Summary of the method: as §1
binder,measurement,setting,value
LYEAMPPTLPHRDWK,SPOT peptide array binding signal intensity,[1],1
same,SPOT peptide array binding signal intensity,[2],2.5
same,SPOT peptide array binding signal intensity,[3],13.5
same,SPOT peptide array binding signal intensity,[4],≤ 0
same,SPOT peptide array binding signal intensity,[5],≤ 0
same,SPOT peptide array binding signal intensity,[6],2
same,SPOT peptide array binding signal intensity,[7],33
same,SPOT peptide array binding signal intensity,[8],0.5
same,SPOT peptide array binding signal intensity,[9],50
same,SPOT peptide array binding signal intensity,[10],30.5
same,SPOT peptide array binding signal intensity,[11],518
same,SPOT peptide array binding signal intensity,[12],0.5
same,SPOT peptide array binding signal intensity,[13],154
same,SPOT peptide array binding signal intensity,[14],30.2
same,SPOT peptide array binding signal intensity,[15],26.5
same,SPOT peptide array binding signal intensity,[16],≤ 0
same,SPOT peptide array binding signal intensity,[17],≤ 0
same,SPOT peptide array binding signal intensity,[18],8
same,SPOT peptide array binding signal intensity,[19],1.5
same,SPOT peptide array binding signal intensity,[20],16.5
same,SPOT peptide array binding signal intensity,[21],16
same,SPOT peptide array binding signal intensity,[22],50.5
same,SPOT peptide array binding signal intensity,[23],27.2
same,SPOT peptide array binding signal intensity,[24],≤ 0
same,SPOT peptide array binding signal intensity,[25],327
same,SPOT peptide array binding signal intensity,[26],0.5
same,SPOT peptide array binding signal intensity,[27],150
same,SPOT peptide array binding signal intensity,[28],0.5
same,SPOT peptide array binding signal intensity,[29],806
same,SPOT peptide array binding signal intensity,[30],12
same,SPOT peptide array binding signal intensity,[31],141
same,SPOT peptide array binding signal intensity,[32],195
same,SPOT peptide array binding signal intensity,[33],6
same,SPOT peptide array binding signal intensity,[34],130
same,SPOT peptide array binding signal intensity,[35],25.5
same,SPOT peptide array binding signal intensity,[36],60.5
same,SPOT peptide array binding signal intensity,[37],≤ 0
same,SPOT peptide array binding signal intensity,[38],≤ 0
same,SPOT peptide array binding signal intensity,[39],≤ 0
same,SPOT peptide array binding signal intensity,[40],≤ 0
same,SPOT peptide array binding signal intensity,[41],21
same,SPOT peptide array binding signal intensity,[42],3
same,SPOT peptide array binding signal intensity,[43],95.5
same,SPOT peptide array binding signal intensity,[44],4.5
same,SPOT peptide array binding signal intensity,[45],15
same,SPOT peptide array binding signal intensity,[46],13
same,SPOT peptide array binding signal intensity,[47],2
same,SPOT peptide array binding signal intensity,[48],736
same,SPOT peptide array binding signal intensity,[49],636
same,SPOT peptide array binding signal intensity,[50],19.5
same,SPOT peptide array binding signal intensity,[51],0.5
same,SPOT peptide array binding signal intensity,[52],252
same,SPOT peptide array binding signal intensity,[53],807
same,SPOT peptide array binding signal intensity,[54],374
same,SPOT peptide array binding signal intensity,[55],257
same,SPOT peptide array binding signal intensity,[56],46
same,SPOT peptide array binding signal intensity,[57],85.5
same,SPOT peptide array binding signal intensity,[58],≤ 0
same,SPOT peptide array binding signal intensity,[59],2
same,SPOT peptide array binding signal intensity,[60],67
same,SPOT peptide array binding signal intensity,[61],0.5
same,SPOT peptide array binding signal intensity,[62],3
same,SPOT peptide array binding signal intensity,[63],2
same,SPOT peptide array binding signal intensity,[64],2
same,SPOT peptide array binding signal intensity,[65],0.5
same,SPOT peptide array binding signal intensity,[66],78.5
same,SPOT peptide array binding signal intensity,[67],2.25
same,SPOT peptide array binding signal intensity,[68],1290
same,SPOT peptide array binding signal intensity,[69],32.5
same,SPOT peptide array binding signal intensity,[70],22.5
same,SPOT peptide array binding signal intensity,[71],38.5
same,SPOT peptide array binding signal intensity,[72],282
same,SPOT peptide array binding signal intensity,[73],1
same,SPOT peptide array binding signal intensity,[74],21
